The record followed here is PubChem BioAssay (EPA / NIEHS).

Broadly, the AC50 is the concentration at which the activity in the assay is half-maximal.

The source made the active and inactive calls. How the source made its calls: active means hit-call score of the fitted dose curve at least 0.9, where 1 is the maximum; inactive means score below 0.9.

What all share (settings): mRNA level, 48 h; actives raise or lower the signal
Read-out in experiment [1]: ABC Transporter (ABCC2), ABCC2 (gene 1244)
In words: LTEA_HepaRG_ABCC2: Life Technologies and Expression Analysis (LTEA) Assay for ABC Transporter (ABCC2) using HepaRG (AID 2283464). The method in brief: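 Endpoint is ABCC2 transcript level from qRT-PCR, normalized to three housekeeping genes and fitted bidirectionally relative to DMSO. Human HepaRG cells received test chemical for 48 h at up to 100 uM (8 points, half-log steps, 0.5% DMSO), duplicate wells.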

Read-out in experiment [2]: Broad substrate specificity ATP-binding cassette transporter ABCG2 (Homo sapiens) (UniProt Q9UNQ0)
In words: LTEA_HepaRG_ABCG2: Life Technologies and Expression Analysis (LTEA) Assay for ABC Transporter (ABCG2) using HepaRG (AID 2283465). The method in brief: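 HepaRG, 48 h exposure, 8-pt half-log series from 100 uM, 0.5% DMSO vehicle, duplicates. Readout: ABCG2 transcript by qRT-PCR (Fluidigm array), housekeeping-normalized; bidirectional curve fit relative to DMSO baseline.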

Read-out in experiment [3]: ATP-citrate lyase (ACLY), ACLY (gene 47)
In words: LTEA_HepaRG_ACLY: Life Technologies and Expression Analysis (LTEA) Assay for ATP-citrate lyase (ACLY) using HepaRG (AID 2283466). Summed up: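 qRT-PCR readout of ACLY transcript after 48 h chemical treatment of HepaRG cells; expression normalized to three housekeeping genes. Eight-point half-log series, highest 100 uM, 0.5% DMSO vehicle. Gain or loss fitted against DMSO baseline.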

Read-out in experiment [4]: Peroxisomal acyl-coenzyme A oxidase 1 (ACOX1) gene, ACOX1 (gene 51)
In words: LTEA_HepaRG_ACOX1: Life Technologies and Expression Analysis (LTEA) Assay for Peroxisomal acyl-coenzyme A oxidase 1 (ACOX1) gene using HepaRG (AID 2283467). Summed up: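 HepaRG, 48 h chemical exposure, 8-pt half-log series from 100 uM top, 0.5% DMSO vehicle, duplicates. Readout: ACOX1 mRNA by Fluidigm qRT-PCR, housekeeping-normalized; bidirectional fit vs DMSO baseline.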

Read-out in experiment [5]: Alkaline Phosphatase, Placental (ALPP) gene, ALPP (gene 250)
Briefly: LTEA_HepaRG_ALPP: Life Technologies and Expression Analysis (LTEA) Assay for Alkaline Phosphatase, Placental (ALPP) gene using HepaRG (AID 2283468).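 On AC50: differentiated human HepaRG liver cells in serum-free induction medium.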 Summed up:
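ALPP transcript level, measured by qRT-PCR and normalized to three housekeeping genes (ACTB, GAPDH, POLR2A), after 48 h dosing of differentiated HepaRG in serum-free induction medium. Top concentration 100 uM with half-log dilutions (8 points, 0.5% DMSO, duplicates); bidirectional fitting relative to DMSO.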

Read-out in experiment [6]: Bcl-2 (BAD) gene, BAD (gene 572)
Briefly: LTEA_HepaRG_BAD: Life Technologies and Expression Analysis (LTEA) Assay for Bcl-2 (BAD) gene using HepaRG (AID 2283469). The method in brief:
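HepaRG, 48 h exposure, 8-pt half-log curve from 100 uM in 0.5% DMSO, duplicates. Readout: TaqMan qRT-PCR for BAD mRNA, housekeeping-normalised (ACTB/GAPDH/POLR2A); gain or loss fitted against DMSO baseline.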

Read-out in experiment [7]: Bcl-2 (BAX) gene, BAX (gene 581)
Briefly: LTEA_HepaRG_BAX: Life Technologies and Expression Analysis (LTEA) Assay for Bcl-2 (BAX) gene using HepaRG (AID 2283470). The method in brief:
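qRT-PCR read-out of BAX mRNA, normalized to three housekeeping genes, after 48 h chemical exposure of human HepaRG cells in serum-free induction medium; eight-point half-log series, top 100 uM, 0.5% DMSO vehicle; bidirectional fit versus DMSO.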

Read-out in experiment [8]: adenosine kinase (ADK) gene, ADK (gene 132)
In words: LTEA_HepaRG_ADK: Life Technologies and Expression Analysis (LTEA) Assay for adenosine kinase (ADK) gene using HepaRG (AID 2283471). Summed up:
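Following 48 h exposure of HepaRG cells in 0.5% DMSO (top concentration 100 uM, duplicate wells), ADK mRNA induction or suppression was measured by qRT-PCR, normalised to ACTB/GAPDH/POLR2A, and fitted bidirectionally relative to vehicle.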

Read-out in experiment [9]: Alpha-fetoprotein (AFP) gene, AFP (gene 174)
Briefly: LTEA_HepaRG_AFP: Life Technologies and Expression Analysis (LTEA) Assay for Alpha-fetoprotein (AFP) gene using HepaRG (AID 2283472). The method in brief: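 qRT-PCR (Fluidigm TaqMan) readout of AFP transcript, normalized to three housekeeping genes, fitted bidirectionally against 0.5% DMSO baseline. HepaRG cells received chemicals for 48 h in serum-free induction medium, top concentration 100 uM, half-log steps.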

Read-out in a further experiment: BCL2L11 (gene 10018)
In words: LTEA_HepaRG_BCL2L11: Life Technologies and Expression Analysis (LTEA) Assay for Bcl-2 (BCL2L11) gene using HepaRG (AID 2283473). Summed up:
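BCL2L11 transcript levels are measured by Fluidigm qRT-PCR, normalized to three housekeeping genes. HepaRG cultures were plated 48 h, then treated 48 h with test chemical (top 100 uM, half-log, 0.5% DMSO vehicle); curves were fitted bidirectionally against DMSO.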

Read-out in experiment [10]: Apolipoprotein A-V (APOA5) gene, APOA5 (gene 116519)
In words: LTEA_HepaRG_APOA5: Life Technologies and Expression Analysis (LTEA) Assay for Apolipoprotein A-V (APOA5) gene using HepaRG (AID 2283474). Summed up: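 APOA5 transcript levels were quantified by qRT-PCR, normalized to three housekeeping genes, after 48 h chemical treatment of HepaRG cells (8 points, 100 uM maximum, half-log steps, 0.5% DMSO). Curves fitted in both directions against vehicle.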

Read-out in experiment [11]: Bcl-2 (BID) gene, BID (gene 637)
In words: LTEA_HepaRG_BID: Life Technologies and Expression Analysis (LTEA) Assay for Bcl-2 (BID) gene using HepaRG (AID 2283476). The method in brief: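 HepaRG, 48 h exposure, 8-pt half-log series, top 100 uM, 0.5% DMSO vehicle, duplicates. Readout: BID mRNA by TaqMan qRT-PCR; housekeeping-normalized; bidirectional curve fit vs DMSO baseline.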

Read-out in another experiment: Caspase-3 (Homo sapiens) (UniProt P42574)
In words: LTEA_HepaRG_CASP3: Life Technologies and Expression Analysis (LTEA) Assay for cysteine-aspartic acid protease (CASP3) using HepaRG (AID 2283477). Summed up:
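Expression of CASP3 was quantified by TaqMan qRT-PCR against three housekeeping genes (ACTB, GAPDH, POLR2A), bidirectionally versus 0.5% DMSO. HepaRG cultures received compounds in duplicate, top 100 uM with half-log steps, for 48 h in serum-free induction medium.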

Read-out in experiment [12]: Cytochrome P450 (CYP24A1), CYP24A1 (gene 1591)
In words: LTEA_HepaRG_CYP24A1: Life Technologies and Expression Analysis (LTEA) Assay for Cytochrome P450 (CYP24A1) using HepaRG (AID 2283478). The method in brief:
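mRNA of CYP24A1 quantified by TaqMan qRT-PCR (ACTB/GAPDH/POLR2A normalization) after 48 h chemical exposure of HepaRG cells, top concentration 100 uM, half-log steps, 0.5% DMSO vehicle, duplicates. Curves fitted bidirectionally against DMSO baseline.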

Read-out in experiment [13]: Cytochrome P450 (CYP1A2), CYP1A2 (gene 1544)
Briefly: LTEA_HepaRG_CYP1A2: Life Technologies and Expression Analysis (LTEA) Assay for Cytochrome P450 (CYP1A2) using HepaRG (AID 2283479). The method in brief: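 CYP1A2 transcript measured by TaqMan qRT-PCR against three housekeeping genes after 48-hour chemical exposure of HepaRG cells. Eight-point half-log series topping at 100 uM in 0.5% DMSO, duplicates; gain or loss fitted relative to vehicle.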

Read-out in experiment [14]: cysteine-aspartic acid protease (CASP8), CASP8 (gene 841)
In words: LTEA_HepaRG_CASP8: Life Technologies and Expression Analysis (LTEA) Assay for cysteine-aspartic acid protease (CASP8) using HepaRG (AID 2283480). The method in brief: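 qRT-PCR readout of CASP8 mRNA, normalized to three housekeeping genes, after 48 h chemical exposure of HepaRG cells; 8-point half-log series, top 100 uM, 0.5% DMSO vehicle. Bidirectional curve fitting against DMSO baseline.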

Read-out in experiment [15]: Cytochrome P450 2C19 (Homo sapiens) (UniProt P33261)
Briefly: LTEA_HepaRG_CYP2C19: Life Technologies and Expression Analysis (LTEA) Assay for CYP2C19 using HepaRG (AID 2283482). The method in brief: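 CYP2C19 transcript levels by qRT-PCR, normalized to three housekeeping genes, in HepaRG cells after 48 h chemical exposure. Eight-point half-log series topping at 100 uM, 0.5% DMSO vehicle. Increases and decreases both fitted against DMSO.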

Read-out in a further experiment: CYP2C8 (gene 1558)
In words: LTEA_HepaRG_CYP2C8: Life Technologies and Expression Analysis (LTEA) Assay for CYP2C8 using HepaRG (AID 2283483). The method in brief: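 HepaRG (human liver line), 48 h chemical exposure, 8-pt half-log series from 100 uM, 0.5% DMSO vehicle. Readout: CYP2C8 transcript by qRT-PCR, housekeeping-normalized. Bidirectional fit vs DMSO baseline.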

Read-out in experiment [16]: Cytochrome P450 (CYP2B6), CYP2B6 (gene 1555)
In words: LTEA_HepaRG_CYP2B6: Life Technologies and Expression Analysis (LTEA) Assay for Cytochrome P450 (CYP2B6) using HepaRG (AID 2283481). Summed up: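 CYP2B6 transcript level quantified by qRT-PCR against three housekeeping genes, fitted bidirectionally relative to DMSO. HepaRG cultures received chemicals for 48 h, 8-point half-log series from 100 uM in 0.5% DMSO, duplicate wells, serum-free induction medium.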

Caspase-3 (Homo sapiens), sequence (P42574 whole entry, looked up): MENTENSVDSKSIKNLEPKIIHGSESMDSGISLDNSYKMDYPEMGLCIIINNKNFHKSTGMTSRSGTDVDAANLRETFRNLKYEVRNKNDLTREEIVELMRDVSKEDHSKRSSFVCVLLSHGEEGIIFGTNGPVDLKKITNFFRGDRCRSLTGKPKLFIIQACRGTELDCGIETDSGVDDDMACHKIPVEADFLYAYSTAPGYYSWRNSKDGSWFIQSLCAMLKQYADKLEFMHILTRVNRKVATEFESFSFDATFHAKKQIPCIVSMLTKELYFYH
Cytochrome P450 2C19 (Homo sapiens), sequence (P33261 whole entry, looked up): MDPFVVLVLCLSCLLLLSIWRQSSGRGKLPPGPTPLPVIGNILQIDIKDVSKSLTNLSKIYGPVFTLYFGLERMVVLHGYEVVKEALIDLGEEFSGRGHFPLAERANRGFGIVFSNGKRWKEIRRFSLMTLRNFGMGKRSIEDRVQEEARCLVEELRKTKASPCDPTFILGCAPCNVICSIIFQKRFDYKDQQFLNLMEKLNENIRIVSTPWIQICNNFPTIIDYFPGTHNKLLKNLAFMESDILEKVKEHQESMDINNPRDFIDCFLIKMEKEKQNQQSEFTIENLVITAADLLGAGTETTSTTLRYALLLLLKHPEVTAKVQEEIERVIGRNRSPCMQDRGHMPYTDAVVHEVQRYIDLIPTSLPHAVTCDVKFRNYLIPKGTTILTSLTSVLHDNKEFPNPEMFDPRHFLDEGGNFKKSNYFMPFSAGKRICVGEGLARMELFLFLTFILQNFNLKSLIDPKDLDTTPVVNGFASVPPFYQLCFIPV
Broad substrate specificity ATP-binding cassette transporter ABCG2 (Homo sapiens), sequence (Q9UNQ0 whole entry, looked up): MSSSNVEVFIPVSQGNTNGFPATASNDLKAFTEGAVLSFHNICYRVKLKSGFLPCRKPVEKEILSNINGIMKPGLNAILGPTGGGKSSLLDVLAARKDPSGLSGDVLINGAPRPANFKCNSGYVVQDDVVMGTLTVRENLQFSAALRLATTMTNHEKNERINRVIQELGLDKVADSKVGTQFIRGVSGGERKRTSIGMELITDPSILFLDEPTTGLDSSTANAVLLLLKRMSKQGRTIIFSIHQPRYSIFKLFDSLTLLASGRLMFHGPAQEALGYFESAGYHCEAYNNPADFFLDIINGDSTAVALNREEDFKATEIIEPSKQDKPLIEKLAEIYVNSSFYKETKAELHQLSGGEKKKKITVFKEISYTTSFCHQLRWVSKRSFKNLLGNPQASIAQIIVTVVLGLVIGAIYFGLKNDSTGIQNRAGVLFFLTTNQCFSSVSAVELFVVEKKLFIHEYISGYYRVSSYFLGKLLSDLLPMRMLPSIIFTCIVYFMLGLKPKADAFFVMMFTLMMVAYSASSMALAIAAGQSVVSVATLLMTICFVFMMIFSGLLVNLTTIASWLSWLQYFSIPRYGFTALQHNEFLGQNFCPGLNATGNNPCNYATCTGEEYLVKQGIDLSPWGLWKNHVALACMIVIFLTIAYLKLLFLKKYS

Take `OCCCl`: the compound was classed as inactive in [1], in experiment [2], in [3], in experiment [4], in [5] and in experiment [6]. In addition, the outcome (in [7]; in [8]; in [9]; with BCL2L11 (gene 10018); in experiment [10]; in [11]) was inactive. The result (in the experiment with Caspase-3 (Homo sapiens); in experiment [12]; in experiment [13]; in experiment [14]; in [15]; in the experiment with CYP2C8 (gene 1558)) was inactive.

`N#CC(Br)Br`: the result in experiment [1], in experiment [2], in experiment [3], in experiment [4], in [5] and in [6] was inactive. The result (in experiment [7]; in experiment [8]; in experiment [9]; with BCL2L11 (gene 10018); in experiment [10]; in experiment [11]) was inactive. The call (with Caspase-3 (Homo sapiens); in experiment [13]; in experiment [14]; in experiment [16]; in experiment [15]; in the experiment with CYP2C8 (gene 1558)) was inactive.

As for `O=C(N[C@H](c1ccccc1)[C@@H]1CN2CCC1CC2)c1c(Cl)ccc(C(F)(F)F)c1Cl`, the AC50 is 71.8 µM (active) in experiment [1]; 78.7 µM (active) in experiment [3]; 70.3 µM (active) in experiment [4]; 11.8 µM (active) in [5]; 75.3 µM (active) in experiment [7]; 58 µM (active) in [8]. Also, the AC50 was 22.8 µM (active) in experiment [9]; 11.3 µM (active) with BCL2L11 (gene 10018); 72.6 µM (active) in [10]; 70 µM (active) with Caspase-3 (Homo sapiens); 84.6 µM (active) in [13]; 73.7 µM (active) in experiment [14]. In addition, the AC50 in experiment [15] was 75.2 µM (active). The compound was classed as inactive (in [2]; in [6]; in experiment [11]; in the experiment with CYP2C8 (gene 1558)).

Regarding `CCN(CC)N=O`, the result in experiment [1], in experiment [2], in [3], in experiment [4], in experiment [5] and in [6] was inactive. Besides, the result (in [7]; in experiment [8]; in experiment [9]; with BCL2L11 (gene 10018); in experiment [10]; in experiment [11]) was inactive. The result (with Caspase-3 (Homo sapiens); in experiment [13]; in experiment [14]; in [15]; in the experiment with CYP2C8 (gene 1558)) was inactive.
